Screening results as filed in PubChem.
SARS PLP yeast – qHTS of Yeast-based Assay for SARS-CoV PLP; S. cerevisiae expressing SARS-CoV PLpro, growth rescue; Potency, µM (top dose mostly 32.9 µM), usual class: activators; 0.19% of 330,000 active; note: nearly all actives have a fitted effect of over 55% in size
NS1 inh – qHTS Assay for Inhibitors of Influenza NS1 Protein Function; Potency, µM (doses to about 46.1 µM); 0.4% of 270,000 active; AID 2326, 2010; note: actives are rising curves; nearly all actives have a fitted effect of over 50% in size
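OD600 was taken as the measure of yeast growth restored by compound in an NS1-expressing S. cerevisiae strain. Cells had been washed out of glucose medium and diluted 1:100 into galactose -URA medium, pH 6.0.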
Pf growth 48h – Primary qHTS for delayed death inhibitors of the malarial parasite plastid, 48 hour incubation; P. falciparum luciferase growth in erythrocytes, 48 h; Potency, µM (highest dose often 28.7 µM), hits mostly inhibitors; 5.9% of 310,000 active; active = well fitted inhibition curve with a large enough effect; inconclusive = small, poorly fitted or top-dose-only effect, or another doubt; inactive = no such curve, though single readings can be large or run the other way
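Luciferase-expressing parasites in RBCs, 2% Hct / 0.1% parasitemia final; RPMI 1640 + 0.5% Albumax; 37 C, 5% CO2, one generation; luminescence read-out, lower signal = inhibition.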
Pf growth 96h – Primary qHTS for delayed death inhibitors of the malarial parasite plastid, 96 hour incubation | P. falciparum luciferase reporter growth, 96 h | Potency, µM (highest dose often 28.7 µM), usual class: inhibitors | 6.9% of 320,000 active | AID 504834, 2011; active = well fitted inhibition curve with a large enough effect; inconclusive = small, poorly fitted or top-dose-only effect, or another doubt; inactive = no such curve, though single readings can be large or run the other way
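Parasite growth measured via integrated firefly luciferase reporter in P. falciparum. Infected erythrocytes at 2% hematocrit, 0.05% parasitemia final were treated 96 hours at 37 C under 5% CO2, and luminescence was read.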
A number is an active result; 0 = inactive; ? = inconclusive; - = not tested or not shown; ! = not active in a repeat; [ ] = remark or other dose. Hits are enriched below; roughly 10% of the tested compounds scored in any of these assays. Unless noted, calls come from the whole dose curve.

SMILES	SARS PLP yeast	NS1 inh	Pf growth 48h	Pf growth 96h
Cc1ccc(S(=O)(=O)c2c(C)nn(C(C)(C)C)c2OC(=O)C2CCCC2)cc1	0	0	0	0
O=C(NCN1CCOCC1)c1cnccn1	0	0	0	0
COc1cc2c(cc1OC)C(c1cc(Br)ccc1F)N(C(=O)CCl)CC2 (stereo not drawn)	0	0	8.3µM	?
O=C(O)/C=C(\CC(=O)O)C(=O)O	-	0	-	-
CCOC(=O)c1c(C)[nH]c(C(=O)OC(C)C(=O)Nc2ccccc2OC)c1C (stereo not drawn)	0	0	0	?
CCOCCN1CCN(c2c(C)c(C)nc3cc(-c4cc(OC)cc(OC)c4)nn23)CC1	0	0	-	0
CC(=O)NC(c1ccc(C(C)C)cc1)c1ccc2cccnc2c1O (stereo not drawn)	0	0	7.38µM	0
NC(=O)CN1CCN(C(=O)NC2CCCCC2)CC1	0	0	-	0
COc1ccc(-c2csc(NC3CCCCC3)n2)c(OC)c1	0	0	9.3µM	?
CCC(C)(C)NC(=O)C(c1ccncc1)N(C(=O)Cn1nnc2ccccc21)c1cc2c(cc1C(C)=O)OCO2 (stereo not drawn)	0	0	?	0
O=C(NCc1ccc2[nH]c3c(c2c1)CCCC3)c1ccc(S(=O)(=O)N2CCOCC2)cc1	0	?	?	?
CC(=O)N1CCN(C2=NC(=O)/C(=C\c3cccs3)S2)CC1	0	0	0	0
O=C(N/N=C/c1coc2ccccc2c1=O)c1cccc([N+](=O)[O-])c1	0	0	0	5.86µM
O=C(CSc1nnc(CNC(=O)c2cccs2)o1)Nc1ccc(Br)cc1	0	0	0	13.1µM
CCC(=O)O[C@]1(C(=O)CCl)[C@@H](C)C[C@H]2[C@@H]3CCC4=CC(=O)C=C[C@]4(C)[C@@]3(F)[C@@H](O)C[C@@]21C	0	0	4.7µM	4.1µM
COc1ccc(S(=O)(=O)N2CCCCCC2)cc1C(=O)Nc1cc(C)ccn1	0	-	9.28µM	10.4µM
CN(Cc1ccccc1)C(=O)c1ccc(NC(=O)Cc2cccc(NC(=O)C3CCN(C(=O)C4CCCCC4)CC3)c2)cc1	0	-	?	?
O=C(Nc1cc(Cl)ccc1Cl)C1CC(=O)N(c2ccccc2)C1 (stereo not drawn)	0	0	0[1.15 µM]	0[1.15 µM]
CCCCSc1nc2sc3c(c2c(=O)n1-c1ccc(OC)cc1)CCN(C)C3	0	0	9.3µM	?
CC(C)(CNc1ccc(S(=O)(=O)C(F)(F)F)cc1[N+](=O)[O-])N1CCOCC1	0	0	?	?
O=C(COc1nsnc1N1CCOCC1)Nc1ccc([N+](=O)[O-])cc1	0	0	5.22µM	0
O=c1c2ccccc2nc(/C=C/c2ccccc2)n1-c1ccc(O)cc1	0	0	0[0.00184 µM]	?
CCO[C@@H]1OC(C(N)=O)=C[C@H](c2ccc3c(c2)OCO3)[C@H]1CCCO	0	0	0	0
CC(C)(C)OC(=O)NCCCC[C@H](NC(=O)c1nc[nH]c1C(=O)N1CCN(c2ccccc2)CC1)C(=O)OC(C)(C)C	0	0	12µM	13µM
COc1ccc(NC(=O)CSc2nccn2-c2ccccc2)cc1	0	0	0	0
SMILES	SARS PLP yeast	NS1 inh	Pf growth 48h	Pf growth 96h
CC1CCCC(NC(=O)C2N(CCCN3CCCC3)C(=O)C3C(C(=O)Nc4cccc(Cl)c4)C4C=CC32O4)C1C (stereo not drawn)	0	0	?	0
CC(C)(C)c1ccc(-c2nc3c(C#N)c(-c4ccc5c(c4)OCO5)ccn3n2)cc1	0	0	8.3µM	?
O=C(C[n+]1cc(-c2ccccc2)n2c1CCC2)c1cccs1	0	-	?	?
CCOC(=O)c1c(NC(=O)C(Sc2ccccc2)c2ccccc2)sc(C(N)=O)c1C (stereo not drawn)	0	0	?	9.28µM
O=C(NCc1ccc2c(c1)OCO2)C1CCN(c2ccc(S(=O)(=O)N3CCCC3)cc2)CC1	0	0	10µM	0
CCN1C(=O)[C@H]2[C@@H](c3ccc(-c4ccc5c(c4)OCO5)c(OC)c3)N[C@@](CC(C)C)(C(=O)OC)[C@H]2C1=O	0	-	6.57µM	13.1µM
Cc1ccc(CS(=O)Cc2ccc(C(=O)N3CCN(c4ccccn4)CC3)o2)cc1 (stereo not drawn)	0	0	0	0
COc1cccc(N2CCN(CC(=O)c3c[nH]c4ccc(OC)cc34)CC2C)c1 (stereo not drawn)	0	?	11.7µM	?
O=C(NCc1cccc(C(F)(F)F)c1)C1CCCN(c2cnccn2)C1 (stereo not drawn)	0	0	0	0
CCOC(=O)c1ccc(NC(=S)NN)cc1	0	-	?	?
COc1ccc(S(=O)(=O)N2CCCC(C(=O)NCc3ccc4c(c3)OCO4)C2)cc1 (stereo not drawn)	0	0	2.1µM	0
Cn1cc(CN2CCN(CC(C)(C)C)C(CCO)C2)c2ccccc21 (stereo not drawn)	0	0	0	1.5µM
COc1ccccc1N1C(=O)C(Cl)=C(N2CCCC2)C1=O	0	0	0	9.28µM
O=C(Nc1ccc(OCC(F)(F)C(F)F)cc1)c1ccncc1	0	-	0	0
CC(=O)n1cc([C@@H]2C=C(C(=O)Nc3ccccc3)O[C@H](OCCCCO)C2)c2ccccc21	0	0	?	?
CC(C)c1ccc(OCC(=O)Nc2ccc3oc(=O)ccc3c2)cc1	0	0	0	3.3µM
COc1cc2c(cc1OC)CN(c1nc(CN3CCOCC3)nc3sc4c(c13)CCCC4)CC2	0	0	9.3µM	1.7µM
Cc1oc(-c2cccc(Cl)c2)nc1CN1CCC(C(=O)NCc2cccnc2)CC1	0	0	2.6µM	0
C[C@]12c3[nH]c4ccccc4c3CCN1C(=O)C(CC(=O)NCCN1CCOCC1)C[C@@H]2C(=O)N1CCOCC1 (stereo partly drawn)	0	-	-	-
CCC1(c2ccccc2)NC(=O)N(CC(=O)NC2(C#N)CCCCC2)C1=O (stereo not drawn)	0	-	0	0
CCCN(CCC)CC(O)Cn1c2ccccc2c2ccccc21 (stereo not drawn)	0	0	?	?
O=C(CN1CCN(C(=O)c2cccc(S(=O)(=O)N3CCCC3)c2)CC1)Nc1ccccc1Cl	0	-	10.4µM	?
CCN1C(=O)[C@H]2[C@@H](c3ccc(-c4ccc(OC)cc4)c(OC)c3)N[C@@](CC(C)C)(C(=O)OC)[C@H]2C1=O	0	-	-	-
O=C(COc1ccc(Cl)cc1)Nc1ccc(N2CCN(C(=O)c3ccco3)CC2)cc1	0	0	?	11.7µM
Nc1nc(SCc2ccccc2Cl)cc(C(=O)O)n1	-	0	-	-
SMILES	SARS PLP yeast	NS1 inh	Pf growth 48h	Pf growth 96h
CCCCn1c(N)c(N(Cc2ccccc2OC)C(=O)c2c(CC)noc2C)c(=O)[nH]c1=O	0	0	0	0
Cc1nc2ncnn2c(C)c1CCC(=O)NC(C)CCc1ccco1 (stereo not drawn)	0	?	0	12µM
Cc1ccc(NC(=O)c2nn(C34CC5CC(CC(C5)C3)C4)cc2[N+](=O)[O-])cc1	0	0	?	1.47µM
O=C(N/N=C/c1ccccc1[N+](=O)[O-])c1ccc2nc[nH]c2c1	0	0	?	?
Cc1ccc(S(=O)(=O)N2CCN(C(=O)c3ccc(COc4ccccc4)o3)CC2)cc1	0	-	12µM	9.3µM
CCC(C(=O)Nc1ccc(C(=O)Nc2ccccc2C(=O)O)cc1)c1ccccc1 (stereo not drawn)	0	0	0	?
COc1ccc(CNC(=O)CN(CC2CCCO2)C(=O)CNS(=O)(=O)c2ccc(F)cc2)cc1 (stereo not drawn)	0	0	0	10µM
Cc1nc2ccccc2nc1OCC(=O)Nc1cc(C(F)(F)F)ccc1N1CCOCC1	0	0	12µM	0
CC(=O)Nc1ccc(NC(=O)C(C)OC(=O)C2CCCCC2)cc1 (stereo not drawn)	0	-	0	0
Cc1ccc(N2C(=O)c3ccc(C(=O)N4CCN(c5ccccc5F)CC4)cc3C2=O)cc1	0	?	0	9.28µM
CCNC(=S)N(Cc1cccs1)Cc1cc2cc(OCC)ccc2[nH]c1=O	0	0	?	?
Clc1cccc(/C=N/N2CCN(Cc3ccccc3)CC2)c1	0	0	0	0
O=C(CN(Cc1ccco1)C(=O)Cn1nnc(-c2cccs2)n1)NCc1ccccc1	0	0	0	?
